Source: PubChem (Broad Institute)
A selection follows.
aSyn 5UTR act – Activators via SNCA 5'UTR binding, MLPCN; alpha-synuclein 5'UTR reporter, activators screen; activity score, % (tested at 7.5 µM), hits read low; 300,000 tested, 7.1% active; AID 1814; in the data active = activity score below about -60%
Starred values were filed as active, the others as inactive.

SMILES	aSyn 5UTR act
c1cncc(-c2csc(NCc3ccco3)n2)c1	-92*
Cc1cc(OCc2cc(C(=O)N(C)CC3CCOCC3)no2)cc(C)c1Cl	-72*
CC(NC(=O)c1cc(COc2c(F)cccc2F)on1)c1cnn(-c2ccccc2)c1 (stereo not drawn)	-91*
Cc1nn(-c2ccc(F)cc2)c2sc(C(=O)N3CCCCCC3)cc12	-84*
Cc1nn2c(nc(N3CCCCC3)c3ccccc32)c1C=O	55
C=CCN1C(=O)/C(=C2/Sc3ccc(OC)cc3N2C)SC1=Nc1ccc(OC)cc1	-79*
CCNC(=S)Nc1ccc(N2CCCCC2)cc1	-159*
CCOC(=O)c1c(NC(=O)CSc2cccc[n+]2[O-])sc(C(=O)Nc2ccccc2)c1C	-105*
CCc1ccc(Oc2cc(C)nc(N)n2)cc1	-92*
COc1ccc(NC(=O)CCOc2ccccc2)cc1	-126*
CCc1ccc(C(=O)Nc2nc3ccccc3[nH]2)cc1	88
COc1ccc(C2C(C#N)=C(N)N(c3ccccc3)C3=C2C(=O)CCC3)cc1Cn1cc([N+](=O)[O-])cn1 (stereo not drawn)	58
CC(=O)OCCCN1c2ccccc2Nc2nnc(-c3ccccc3)cc21	-155*
Cc1ccc(NC(=O)Nc2ccc3c(c2)C(=O)OC3)cc1Cl	-83*
Cc1cc(=O)[nH]c(S/C=C/c2ccccc2)n1	-78*
CCN(CC)S(=O)(=O)c1cc(C(=O)Oc2cccc(-c3cnc4ccccc4n3)c2)ccc1OC	-171*
CC(=O)c1cccc(NC(=O)CN2C(=O)COc3ccc(S(=O)(=O)N4CCOCC4)cc32)c1	73
Nc1ccccc1SCc1csc(-c2ccc(Cl)cc2)n1	-72*
O=C(Nc1ccccc1O)c1ccccc1O	-133*
S=C(N=Nc1ccccc1)NNc1ccccc1	-132*
Clc1ccc2oc(-c3ccccn3)nc2c1	-147*
Fc1cccc(Cl)c1/C=N/Nc1ccccn1	-235*
Cc1cc(C(=O)CN2C(=O)NC3(CCCCC3C)C2=O)c(C)n1Cc1cccs1 (stereo not drawn)	-165*
O=C(O)c1ccc(/C=N\Nc2ccccn2)cc1	-79*
O=C(Nc1ccc2c(c1)OCO2)Nc1ccc(F)cc1F	-138*
SMILES	aSyn 5UTR act
CCOC(=O)Cn1cncc1-c1ccc([N+](=O)[O-])cc1	-119*
O=C(CCc1nnc(-c2ccccc2)o1)NC1CCCCC1	-66*
O=C1NC(=S)N/C1=C/c1ccc2ccccc2c1	-84*
Cc1ccc(-c2csc3nc4c5ccccc5c(NCCCN(C)C)nn4c(=O)c23)cc1	116
Cc1ccc(Oc2cc(C)nc(-c3ccccc3O)n2)cc1	-69*
CCn1c(O)c(C=NC2CCCC(C)C2C)sc1=S (stereo not drawn)	-133*
O=C(Nc1nc2ccccc2s1)Nc1ccc(F)cc1F	-119*
CCCCOC(=O)c1ccc(NC(=O)/C=C/c2cccs2)cc1	-88*
O=CC1=C(c2ccccc2)Oc2ccccc2O1	-62*
CC(=O)N1N=C(c2ccc(C)cc2)CC1c1ccco1 (stereo not drawn)	-98*
Brc1ccc2oc3c(N4CCOCC4)ncnc3c2c1	-158*
c1ccc(-c2ccc(-c3ccncn3)cc2)cc1	-78*
CCOC(=O)c1sc(=NC(=O)CCSc2ccccc2)n(C)c1C	-146*
Cc1ccc(C)c(OCc2cc(C(=O)N3C[C@@H](C)O[C@@H](C)C3)no2)c1	-131*
Cc1ccc(SCc2cc(=O)n3ccsc3n2)c(C)c1	-79*
CN(C)c1ccc(/C=N/NC(=O)c2sccc2-n2cccc2)cc1	-150*
O=C1N=C(N2CCCCC2)S/C1=C/C1=Cc2ccccc2OC1	-103*
NC(=O)Nc1ccc2c(c1)OCCO2	-113*
O=[N+]([O-])c1cc(CN2CCN(c3ccccc3)CC2)c(O)c2ncccc12	82
CC(C)(C)C1CCC(=O)N(CCOc2ccccc2)CC1 (stereo not drawn)	-101*
O=Nc1c(-c2c(O)[nH]c3cc(Br)ccc23)[nH]c2ccccc12	77
Cc1cccc(C(=O)O/N=C/c2c(N3CCOCC3)n(C)c3ccccc23)c1	72
Cc1ccnc(NC(=O)CCc2c[nH]c3ccccc23)c1	-71*
O=C(c1ccco1)N1CCN(Cc2c(Cl)cccc2Cl)CC1	-85*
O=C(NC(=Nc1nc2ccccc2o1)NC(=O)c1ccccc1)c1ccccc1	-105*
SMILES	aSyn 5UTR act
Cc1ccccc1S(=O)(=O)Cc1ccc(C(=O)N2CCN(c3cccc(C)c3C)CC2)o1	101
Cc1ccc2nc(NC(=O)c3ccc4ncsc4c3)sc2c1	-145*
CCOc1ccc(/C=C/C(=O)c2c(O)cc(C)oc2=O)cc1	-182*
CCOc1ccc2nc(NC(=O)C3CCN(C(=O)c4ccco4)CC3)sc2c1	-99*
COc1ccccc1C1N=C(c2ccccc2C)NO1 (stereo not drawn)	-120*
Cc1cc2ncc(-c3ccc(Cl)cc3)cn2n1	-84*
O=C(CSc1nc2ccccc2[nH]1)c1ccc(Cl)s1	-113*
Cc1cccc2c(N=Nc3ccccc3)c(O)[nH]c12	-112*
c1ccc(-c2noc(CN3CCOCC3)n2)cc1	-63*
CC(C)(C)c1ccc(C(=O)Nc2cccc3c(=O)[nH][nH]c(=O)c23)cc1	-68*
COc1ccc2[nH]c(=O)c(-c3noc(-c4ccccc4)n3)cc2c1	-121*
Nc1c(-c2ccccc2)cnn1-c1cccc(C(F)(F)F)c1	-205*
Cc1ccc(NC(=O)C2COc3ccccc3O2)nc1 (stereo not drawn)	-106*
O=S(=O)(/C(=C/c1ccc(C(F)(F)F)cc1)c1nc2ccccc2[nH]1)c1ccccc1	-62*
C/C(=N\OCc1nc2ccccc2c(=O)n1/N=C/c1cc([N+](=O)[O-])ccc1O)c1ccccc1	-62*
COc1cccc(N2CCN(c3ncccn3)CC2)c1	-104*
COc1ccc(/C=C/C(=O)Nc2ccccc2)cc1OC	-140*
O=C(Nc1cccc([N+](=O)[O-])c1)Nc1ccc2c(c1)CCC2	-105*
O=c1cc(N2CCN(c3ccccc3Cl)CC2)[nH]c(=O)n1Cc1ccc(F)cc1	-72*
COc1ccccc1N(CC(=O)N/N=C/c1c(O)ccc2ccccc12)S(C)(=O)=O	49
CSc1nc2ccc(NC(=O)c3ccc(F)c(F)c3)cc2s1	-143*
CC(CC(=O)Nc1ccc2c(c1)OCO2)c1ccccc1 (stereo not drawn)	-92*
O=C(OCc1csc(-c2ccccc2)n1)c1ccccc1O	-149*
O=C(NCCCN1CCc2ccccc2C1)Nc1ccc(Cl)cc1	-110*
Cc1ccc(OC(=O)COc2ccccc2)c(-n2nc3ccccc3n2)c1	-178*
SMILES	aSyn 5UTR act
O=C(Cn1cnc2ccc(Cl)cc2c1=O)c1cccs1	-136*
C/C(=N\NC(=O)c1ccccc1Cl)c1ccccn1	82
Cc1c(OCc2ccc([N+](=O)[O-])cc2)ccc2c3c(c(=O)oc12)CCC3	-114*
Cc1ccn2cc(-c3cnoc3C)nc2c1	-97*
O=C(Nc1ccc(Cl)cn1)c1ccc2ccccc2n1	-96*
O=C(Nc1ccc(CN2CCOCC2)cc1)c1cccs1	-145*
O=c1[nH]c(SCc2ccc(Cl)cc2)nc2[nH]ncc12	-70*
CCOC(=O)CNC(=O)c1cc(-c2ccc3c(c2)OCCO3)oc1C	-99*
Cc1ccc2cc(CN(CC3CCCO3)C(=S)Nc3ccccc3)c(=O)[nH]c2c1C (stereo not drawn)	72
COc1ccc(NC(=O)Nc2ccc3nccnc3c2)cc1	-122*
c1ccc2c(COn3nnc4ccccc43)cccc2c1	-223*
